# IL-1B inflam inh = qHTS for Inhibitors of Inflammasome Signaling: IL-1-beta AlphaLISA Primary Screen; THP-1 LPS/ATP IL-1B secretion, AlphaLISA, 16 h; active compounds read low; activity change, % at 57.5 µM; actives 4.7% (n = 360,000); AID 743279, 2014; in the data active = activity change below about -50%; inconclusive = mostly about -30% to -49%
#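 THP-1 cells pretreated 1 hr with compounds (up to 57.5 uM final), then stimulated with LPS (250 ng/mL final) plus ATP (1.25 mM final); secreted IL-1B measured by AlphaLISA after 16 hr, decreased signal indicating inhibition.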
# DT40 TDP1 CPT = qHTS for Inhibitors of human tyrosyl-DNA phosphodiesterase 1 (TDP1): qHTS in cells in presence of CPT. chicken DT40 Tdp1-/-;hTDP1 cells + 20 nM CPT, ATP luminescence, 48 h. actives 12% (n = 420,000). Potency, µM (series often up to 46.2 µM), inactives show at the highest dose activity change, negative = growth inhibition, hits mostly inhibitors. AID 686979, 2013; note: potency is the fitted concentration of half-maximal effect; nearly all actives have a fitted effect of over 55% in size
#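 Chicken DT40 Tdp1-/- cells complemented with human TDP1, 400 cells/well, exposed to compounds plus 20 nM camptothecin for at least 48 h at 37 C; viability read as ATP content by CellTiter-Glo luminescence.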
# Six1-Eya2 blk = qHTS Assay for Inhibitors of the Six1/Eya2 Interaction | actives 0.56% (n = 360,000) | activity change, % (concentration not given with the values) | Homeobox protein SIX1 (Homo sapiens) + Protein phosphatase EYA2 (Homo sapiens), … | AlphaScreen GST-Six1/His-Eya2 binding, biochemical; active compounds read low; in the data active = activity change below about -65%; inconclusive = mostly about -30% to -63%
#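 GST-Six1 + His-Eya2 (5X stock: 250/500 nM); Tris pH 8.0, 300 mM NaCl, 0.05% BSA, 0.02% Tween 20; GSH donor/Ni acceptor beads; 1 h 37 °C dark; AlphaScreen readout.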
# TDP1 block = qHTS Assay for Inhibitors of Tyrosyl-DNA Phosphodiesterase (TDP1) | actives 0.28% (n = 350,000) | Potency, µM (titrated, usually from 130 µM), without a hit: at the highest dose activity change, negative = inhibition, usual class: inhibitors | recombinant TDP1, AlphaScreen DNA substrate cleavage; note: potency is the fitted concentration of half-maximal effect; nearly all actives have a fitted effect of over 40% in size
# Target sequence (Q9NUW8 whole entry, looked up): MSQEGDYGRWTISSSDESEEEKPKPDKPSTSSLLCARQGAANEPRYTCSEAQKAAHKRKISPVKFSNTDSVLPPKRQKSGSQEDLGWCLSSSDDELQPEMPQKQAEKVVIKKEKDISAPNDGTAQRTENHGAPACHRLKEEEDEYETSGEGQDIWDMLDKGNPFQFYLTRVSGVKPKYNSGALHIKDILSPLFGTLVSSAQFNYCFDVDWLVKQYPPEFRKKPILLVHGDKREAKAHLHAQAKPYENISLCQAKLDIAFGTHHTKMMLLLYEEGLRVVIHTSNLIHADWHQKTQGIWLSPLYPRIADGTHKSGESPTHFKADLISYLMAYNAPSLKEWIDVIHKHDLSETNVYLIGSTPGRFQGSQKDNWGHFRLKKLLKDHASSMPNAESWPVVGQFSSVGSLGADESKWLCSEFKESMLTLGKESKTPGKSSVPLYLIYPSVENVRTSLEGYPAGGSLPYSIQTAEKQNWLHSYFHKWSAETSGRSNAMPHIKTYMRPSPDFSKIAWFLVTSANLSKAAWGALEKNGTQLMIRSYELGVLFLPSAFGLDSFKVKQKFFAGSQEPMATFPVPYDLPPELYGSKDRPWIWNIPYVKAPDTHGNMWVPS
#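 Tdp1 1 nM final; 15 min RT w/ cpd; substrate 15 nM, 5 min; beads 10 ug/ml, 10 min; AlphaScreen read. Neg ctrl: no enzyme.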
# CtBP-E1A inh = qHTS Assay for Inhibitors of the CtBP/E1A Interaction. CtBP / adenovirus E1A interaction (AlphaScreen). AlphaScreen GST-E1A/His-CtBP binding, 1536-well; active compounds read low. activity change, % (concentration not given with the values). actives 0.49% (n = 340,000). AID 651724, 2012; in the data active = activity change below about -65%; inconclusive = mostly about -30% to -63%
#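 AlphaScreen with 125 nM GST-E1A and 125 nM His-CtBP (5X stocks) in Tris pH 8.0, 300 mM NaCl, BSA, Tween 20, TCEP. Compounds preincubated 2 h at 37 deg C, then glutathione donor/nickel acceptor beads added for 1 h at 37 deg C in dark.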
# DT40 TDP1 no CPT = qHTS for Inhibitors of human tyrosyl-DNA phosphodiesterase 1 (TDP1): qHTS in cells in absence of CPT; DT40 Tdp1-/- hTDP1 cells, no CPT, ATP luminescence, 48 h; Potency, µM (doses to about 46.2 µM), for the others: top-dose activity change, negative = growth inhibition, most hits filed as inhibitors; actives 15% (n = 420,000); AID 686978, 2013; note: potency is the fitted concentration of half-maximal effect; nearly all actives have a fitted effect of over 55% in size
#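 Growth of hTDP1-complemented DT40 Tdp1-knockout cells is measured by ATP luminescence after at least 48 hr compound exposure at 37 °C, with DMSO substituting for the 20 nM CPT used in the parallel screen.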
# * = called active by the depositor; ? = inconclusive; nt = not tested or not shown. Shown are actives, neighbours in structure and some others; about 18% of the full set was active somewhere. Unless noted, calls come from the whole dose curve; as a rule, active = well fitted curve in the direction sought with a large enough effect; inconclusive = small, poorly fitted or top-dose-only effect, or another doubt; inactive = no such curve, though single readings can be large; an effect the other way counts as inactive or inconclusive. % is set by controls: 0 for no effect and ±100 for the full control effect.
SMILES,IL-1B inflam inh,DT40 TDP1 CPT,Six1-Eya2 blk,TDP1 block,CtBP-E1A inh,DT40 TDP1 no CPT
C=CCNC(=O)c1c(CSc2ccc(Cl)cc2)noc1C(=O)NCCC,-10,-26%,8,nt,nt,?
CC1=CNC(=O)CC(C)(C)C1,14,-1%,6,nt,3,-2%
COCCn1c(SCC(=O)NNC(=O)Cc2ccccc2)nc2ccccc2c1=O,-3,7%,-4,5%,nt,-25%
O=C(COC(=O)c1ccc2ncsc2c1)NCc1ccccc1Cl,14,6%,-5,-3%,nt,-17%
Cc1ccc(Cl)cc1N1CCN(S(=O)(=O)c2c(C)noc2C)CC1,8,?,7,-2%,14,?
COC(=O)[C@@H]1CCCN1C(=O)c1cnn(-c2ncc3c(n2)-c2ccccc2CCC3)c1C1CC1,nt,?,nt,nt,nt,16µM*
CCC(C(=O)NC1CCCCC1)n1c(SCc2cccc(C)c2)nc2ccncc21 (stereo not drawn),-21,26µM*,-1,8%,0,?
COCCNC(=O)Cn1cnc([N+](=O)[O-])n1,11,5%,7,0%,12,?
Cn1c(=O)c(C(=O)NCCc2ccccc2)c(O)c2ccccc21,42,-24%,21,-4%,20,-29%
CC1CCN(c2cc(C#N)c(C#N)cc2[N+](=O)[O-])CC1,12,-18%,-2,2%,1,-10%
CCc1c(C)nc2c(-c3ccccc3)c(-c3ccccc3)[nH]n2c1=O,13,2.3µM*,3,nt,-3,2.1µM*
Cc1ccc(NCC2(N=Cc3ccccc3)OC(CO)C(O)C2O)cc1 (stereo not drawn),8,?,1,nt,-2,?
COc1cc(COc2ccc3c(C)c(Cc4ccccc4)c(=O)oc3c2C)cc(OC)c1OC,38,21µM*,-9,0%,-7,18µM*
Cc1ccc(S(=O)(=O)N(C)C)cc1NC(=S)Nc1cccc2ccccc12,29,?,-6,14%,-8,?
CCOC(=O)c1ccc(S(=O)(=O)N2CC(=O)Nc3ccccc32)cc1,17,18µM*,-1,-18%,-7,18µM*
CCOc1cc(N2CCOCC2)c(OCC)cc1NC(C)C(=O)N1CCC(C)CC1 (stereo not drawn),-4,?,-9,5%,-8,26µM*
CCOC(=O)[C@]12CCC=C1N(Cc1ccc3c(c1)OCO3)C(=O)[C@H](CC(=O)NCc1ccccc1)C2,0,?,-5,nt,16,?
Cc1cc(C)cc(OCC(=O)OCC(=O)NC2CCCCCC2)c1,0,-21%,11,-3%,6,14%
CCOC(=O)N1CCN(C(=O)CN2C(=O)/C(=C\c3cccc(OC)c3)SC2=S)CC1,nt,7.9µM*,nt,5%,nt,8.9µM*
CCOC(=O)C1CCCN(C(=O)Cc2ccc(C)cc2)C1 (stereo not drawn),6,?,26,5%,0,18µM*
Cc1ccc(O)c(/C=N/NC(=O)Cc2ccc(Cl)cc2)c1,95,?,-1,nt,nt,?
COc1ccc([C@H]2CC(=O)C=C(c3ccc(C(F)(F)F)c(C(F)(F)F)c3)C2)cc1OC,-78*,?,0,1%,0,?
O=C(N/N=C/c1c(O)ccc2ccccc12)Nc1ccccc1,85,26µM*,-2,nt,nt,15µM*

# Screening data deposited in PubChem by National Center for Advancing Translational Sciences (NCATS).
